# The list is not random: actives were taken first. Their share in the collection is about 15%.
# Sm TGR inh – blocks Schistosoma mansoni thioredoxin glutathione reductase; Q962Y6; purified TGR, DTNB reduction, TNB absorbance 405 nm; Potency, µM (top dose mostly 114 µM), for inactives: top-dose activity change, negative = inhibition, most hits filed as inhibitors; hit rate 3% among 360,000; AID 485364; note: potency is the fitted concentration of half-maximal effect; % is set by controls: 0 for no effect and ±100 for the full control effect; nearly all actives have a fitted effect of over 60% in size
#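 First, TGR (20 nM dispensed) and NADPH were mixed with compound. Second, a 15 min room-temperature incubation followed. Third, further NADPH and then DTNB were added to start the reaction. Finally, TNB absorbance was monitored kinetically.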
# HCV inh – blocks hepatitis C virus. Huh7.5.1 HCVcc-Cre infection, luciferase reporter, 44 h. Potency, µM (titrated, usually from 41.8 µM), without a hit: at the top dose activity change, negative = inhibition, hits mostly inhibitors. hit rate 3.4% among 340,000; note: potency is the fitted concentration of half-maximal effect; % is set by controls: 0 for no effect and ±100 for the full control effect
#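 A cell-based infection assay in which seeded cells (1,000 per well) receive test compound after 4 h, are inoculated with HCVcc-Cre at approximately 0.5 moi, and are incubated 44 h before luminescence detection.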
# SARS PLP yeast – inhibitors of SARS-CoV papain-like protease in yeast. S. cerevisiae expressing SARS-CoV PLpro, growth rescue. Potency, µM (series often up to 32.9 µM), inactives show top-dose activity, positive = growth rescue, actives largely listed as activators. hit rate 0.19% among 330,000. AID 485353; calls by dose curve; note: potency is the fitted concentration of half-maximal effect; 0% is about no effect; nearly all actives have a fitted effect of over 55% in size
# HCMV antiviral – blocks human cytomegalovirus replication. activity change, negative = inhibition, % at 57.5 µM. HFF cells, HCMV-luciferase reporter, 72 h; stronger effect = lower value. hit rate 4.5% among 410,000; in the data active = activity change below about -60%; inconclusive = no clear call, values can overlap the other calls; inactive = above about -39%; note: % is set by controls: 0 for no effect and ±100 for the full control effect
#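 Luciferase read-out from HCMV-luciferase-infected HFFs (MOI 1 PFU/cell) 72 h post infection at 37C; compounds added after 16 h cell attachment; activity normalized between buffer-only basal and Salinomycin (10uM) inhibitor controls.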
# Pf growth 48h – P. falciparum growth inhibition at 48 hours (one generation). P. falciparum luciferase growth in erythrocytes, 48 h. Potency, µM (series often up to 28.7 µM), without a hit: at the highest dose activity change, negative = inhibition, most hits filed as inhibitors. hit rate 5.9% among 310,000; note: potency is the fitted concentration of half-maximal effect; % is set by controls: 0 for no effect and ±100 for the full control effect
#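 Growth was read as firefly luciferase luminescence after a 48 h, 37 C, 5% CO2 exposure of compounds to reporter-bearing P. falciparum cultures (0.1% parasitemia, 2% hematocrit final) in Albumax-supplemented RPMI 1640.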
# Pf growth 96h – P. falciparum growth inhibition at 96 hour, primary screen for plastid delayed-death inhibitors; P. falciparum luciferase reporter growth, 96 h; Potency, µM (top dose mostly 28.7 µM), for the others: top-dose activity change, negative = inhibition, usual class: inhibitors; hit rate 6.9% among 320,000; note: potency is the fitted concentration of half-maximal effect; % is set by controls: 0 for no effect and ±100 for the full control effect
#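 Readout is luminescence from an integrated firefly luciferase in P. falciparum. Red cells, 2% hematocrit and 0.05% parasitemia final, were cultured with compound through two parasite generations (96 hours) at 37 C, 5% CO2.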
# Numbers without * were called inactive; ? = inconclusive; . = not tested or not shown; + = active, no number; [ ] = remark or other dose. Unless noted, calls come from the whole dose curve; as a rule, active = well fitted curve in the direction sought with a large enough effect; inconclusive = small, poorly fitted or top-dose-only effect, or another doubt; inactive = no such curve, though single readings can be large; an effect the other way counts as inactive or inconclusive.
SMILES,Sm TGR inh,HCV inh,SARS PLP yeast,HCMV antiviral,Pf growth 48h,Pf growth 96h
CCC(O)C1CCN(C(=O)c2cc(COc3ccc4ncccc4c3)on2)CC1 (stereo unspecified),8%,1.8µM*,0%,.,2%,-5%
O=C1CCC[C@H]2[C@@H](Cc3ccccc3)[C@@H](NS(=O)(=O)c3cc(Cl)cc(Cl)c3)CC[C@]23CCCN13,.,.,.,28,.,.
Cc1ccc(N/N=C(\Cc2nc3ccccc3[nH]2)c2ccccc2)cc1,40µM*,?,19%,.,9.3µM*,?
CN(C)/C=C1\SC(=S)N(c2ccc(F)cc2)C1=O,-6%,-2%,-2%,29,?,81%
Cc1ccc(CNC(=O)C2CCCN(c3cnccn3)C2)cc1 (stereo unspecified),-20%,6%,5%,?,11%,?
Cc1ccc(NC(=O)CSc2ncnc3ccccc23)cc1S(=O)(=O)N1CCCCCC1,-8%,?,6%,26,?,?
Cc1cc(/C=C(\C#N)C(=O)Nc2ccc(Cl)cc2)c(C)n1-c1ccc(N2CCOCC2)c([N+](=O)[O-])c1,-13%,?,3%,-31,12µM*,7.4µM*
CC(C)Oc1ccc(C(=O)N2CCN(c3nc4c(F)cc(F)cc4s3)CC2)cc1,5%,.,.,6,.,.
Cc1c(CN(C)C)c2c(n1Cc1ccccc1)C(=O)c1ccc(Br)cc1-2,-3%,?,-10%,-20,.,2.3µM*
Cc1ccc(CNC(=O)CN2C(=O)CSc3ccc(S(=O)(=O)N(C)C)cc32)cc1,3%,.,.,8,.,.
CCc1ccc(N=c2c([N+](=O)[O-])nn(-c3ccc4c(c3)OCCO4)n2O)cc1,10µM*,-10%,2%,23,8%,?
O=C(Nc1ccn(CCCN2CCN(c3ccccn3)CC2)c(=O)n1)OCc1ccccc1,.,-69%,.,-27,.,.
Cc1nc2c(=O)n(C)c(=O)n(C)c2nc1Cl,6.3µM*,14µM*,-34%,-103*,10%,4%
CN1OC(C)(CC(=O)NCc2ccccc2F)N=C1c1ccccc1Cl (stereo unspecified),.,.,.,1,.,.
Cc1ccc2nc(-c3ccc4c(c3)OCCO4)cn2c1,21%,-10%,-3%,-103*,-89%,67%
CC(C)C[C@H](NC(=O)[C@H](Cc1ccccc1)n1c(=O)[nH]c2ccccc2c1=O)C(=O)N1CCC[C@@H]1C(=O)O,-3%,11%,8%,-2,-2%,-20%
Cc1ccc(OCC(=O)c2cc(C)n(-c3cc(C)on3)c2C)c([N+](=O)[O-])n1,?,?,-4%,-23,?,?
COc1ccc(-n2c(SCC(=O)NCC3CCCO3)nc3c(c2=O)SC(C)C3)cc1 (stereo unspecified),3%,11%,0%,-5,12µM*,?
O=C(NCc1ccc(F)cc1)C1CC(=O)N(Cc2ccco2)C1 (stereo unspecified),40µM*,10%,6%,14,0%,1%
COc1cc(NC(C)=O)ccc1-c1cc2ccccc2oc1=O,2%,-9%,-2%,-7,18%,12%
O=C(Nc1nnc(CSCc2ccccc2F)s1)c1cccc([N+](=O)[O-])c1,-1%,1%,-12%,?,19%,13µM*
O=C(CN1C(=O)C(c2ccc(F)cc2)=NC12CCCCCC2)Nc1ccc(F)c(Cl)c1,2%,.,.,-90*,.,.
COc1ccc(CN2CCN(C(=O)c3ccc(S(=O)(=O)N4CCCCCC4)cc3)CC2)cc1F,-19%,?,0%,-77*,13µM*,?
CCCc1cc(=O)oc2cc(C)cc(OC(C)C(=O)N[C@@H](Cc3c[nH]c4ccccc34)C(=O)O)c12 (stereo partly specified),-1%,8%,-1%,.,14%,47%
CC(C)NC[C@H](O)COc1cccc2[nH]ccc12,3%,?,2%,-81*,22%,11%
COc1ccc(/C=C2/C(=O)ON=C2C)cc1Cl,7%,8%,1%,14,20%,-5%
CCCn1c(=O)[nH]c(=O)c2c1nc(-c1cc([N+](=O)[O-])ccc1Cl)n2CCOC,1%,-6%,2%,27,?,?
Cc1ccc(S(=O)(=O)N(C)c2ccccc2)cc1,3%,10%,0%,-24,3%,.
CCCCCCCCNS(=O)(=O)CCNC1CC1,.,-26%,.,-4,.,.

# Source: PubChem (National Center for Advancing Translational Sciences (NCATS))
